An excerpt weighted towards active compounds, which were near 13% of everything screened.
FMDV antiviral = blocks foot and mouth disease virus | FMDV antiviral cell-based qHTS | Potency, µM (highest dose often 57.9 µM), inactives show top-dose activity change, negative = inhibition, usual class: inhibitors | 410,000 tested, 1.2% active; calls by dose curve; tested in HEK293T cells; note: read-out not given here; potency is the fitted concentration of half-maximal effect; % is set by controls: 0 for no effect and ±100 for the full control effect; nearly all actives have a fitted effect of over 45% in size
Lassa entry inh = Lassa virus entry inhibition; 300,000 tested, 1.2% active; Potency, µM (highest dose often 37.9 µM), for the others: top-dose activity change, negative = inhibition, hits mostly inhibitors; AID 540256; Lassa virus pseudotype entry inhibition, cell reporter; calls by dose curve; tested in HEK293 cells; note: potency is the fitted concentration of half-maximal effect; % is set by controls: 0 for no effect and ±100 for the full control effect; nearly all actives have a fitted effect of over 50% in size
HCV inh = HCV inhibition; Huh7.5.1 HCVcc-Cre infection, luciferase reporter, 44 h; Potency, µM (highest dose often 41.8 µM), for inactives: top-dose activity change, negative = inhibition, most hits filed as inhibitors; 340,000 tested, 3.4% active; active = well fitted inhibition curve with a large enough effect; inconclusive = small, poorly fitted or top-dose-only effect, or another doubt; inactive = no such curve, though single readings can be large or run the other way; note: potency is the fitted concentration of half-maximal effect; % is set by controls: 0 for no effect and ±100 for the full control effect
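Infectious HCVcc-Cre (~0.5 moi) was added to cells just after compound, with cells seeded 4 h earlier at 1,000 per well. Luciferase activity after 44 h culture reported infection; substrate was incubated 15 min at room temperature before reading.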
Cycloheximide cs = counter-screen hit for Shiga toxin inhibitors, cycloheximide; cell reporter, cycloheximide protein synthesis inhibition counterscreen; max response, %; 300,000 tested, 12% active; AID 2314; in the data active = max response mostly above about 13%, no sharp cut-off; inactive = mostly below about 14%; note: read at 38.3 µM for the half of the compounds with a filed dose; 0% is about no effect
Shiga inhibitor = Shiga toxin inhibition. Vero cells, Shiga toxin protein synthesis inhibition reporter. AID 2315. 290,000 tested, 9.2% active. inhibition, % at 38.7 µM; in the data active = inhibition mostly above about 28%, no sharp cut-off; inactive = mostly below about 43%; note: 0% is about no effect
MARV entry inh = blocks Marburg virus binding to or entry into cells; AID 540276; Marburg virus pseudotyped entry inhibition, cell reporter; 300,000 tested, 1.8% active; Potency, µM (top dose mostly 37.8 µM), without a hit: top-dose activity change, negative = inhibition, actives largely listed as inhibitors; calls by dose curve; tested in HEK293 cells; note: potency is the fitted concentration of half-maximal effect; % is set by controls: 0 for no effect and ±100 for the full control effect
* = called active by the depositor; ? = inconclusive; . = no result given; [ ] = dose if it differs, or a comment.

SMILES	FMDV antiviral	Lassa entry inh	HCV inh	Cycloheximide cs	Shiga inhibitor	MARV entry inh
Cc1sc(NC(=S)NC(=O)c2ccco2)c(C(N)=O)c1C	57.5%	1.5%	14.1%	25.9*	93.4*	?
CN(C)c1ccc(C(=O)OCc2ccccc2)cc1	65.6%	?	-15.9%	35.1*	50.8	-0.5%
CCc1nc(SCC(=O)N2c3ccccc3CC2C)c2c(C)c(C)sc2n1 (centres undefined)	.	1.46µM*	12.6µM*	-1.5	20.0	0.92µM*
N#Cc1ccc(-c2csc(NNC(=O)c3ccccc3)n2)cc1	-12.6%	?	-18.8%	0.9	-4.1	10µM*
O=C(Nc1ncc([N+](=O)[O-])s1)c1cccs1	?	.	?	36.7*	26.6*	.
CC1(C)OC(=O)C(=NNc2ccc(Br)cc2)C(=O)O1	-21.2%	2.6%	-2.2%	31.2*	115.2*	2.2%
O=C(O)CNC(=O)C1(NC(=O)OCc2ccccc2)CCCC1	-4.4%	17.0%	22.8%	.	.	2.5%
Cc1ccc(C(=O)CCC(=O)OCC(=O)N2c3ccccc3NC(=O)C2(C)C)cc1	-6.2%	24.1%	?	.	.	?
Cc1c(NCc2cccnc2)cccc1C(=O)O	-15.2%	?	6.8%	8.7	19.5	8.7%[46.1 µM]
COc1ccccc1CNC(=O)COC(=O)c1ccc2c(=O)n3c(nc2c1)CCCCC3	-2.6%	.	8.6%	.	.	.
N#Cc1ccc(-c2csc(NNC(=O)c3ccc(Br)cc3)n2)cc1	-23.4%	-20.7%	8.91µM*	5.6	16.5	?
CC(=O)C1=C(NC(=O)c2ccc(C(F)(F)F)cc2)C[C@@H]2[C@H]1C2(C)C	-18.8%	-0.9%	7.2%	-3.6	-7.2	1.2%[46.1 µM]
O=C(Nc1ccc(Cc2ccc(NC(=O)N3CCOCC3)cc2)cc1)N1CCOCC1	6.9%	7.3%	?	-1.8	6.9	3.7%
N#C/C(=C/Nc1ccccc1)c1ccsc1	-9.3%	-13.3%	?	27.0*	41.9*	-38.4%
CCOc1cc2sc(N3CCC(C(=O)Nc4cc(C)cc(C)c4)CC3)nc2cc1Br	-3.2%	.	.	.	.	6.0%[46.1 µM]
CN1C=CC(=O)[C@@H](OC(=O)Nc2ccc(Br)cc2)[C@H]1c1ccccc1Br	-13.4%	.	-12.6%[8.37 µM]	.	.	.
CCOC(=O)c1c(NC(=O)Cc2cccs2)sc2c1CCCC2	-4.1%	?	?	0.8	-22.0	?
Cc1cc(Cl)ccc1OCC(=O)NC(=S)Nc1ccc(Cl)cn1	16.0%	.	15.3%	-1.7	-4.8	.
Cn1cccc1CNC(=O)Nc1ccc(Cl)c(Cl)c1	0.0%	?	-27.9%	36.6*	85.6	1.7%
O=C1Nc2ccc(Br)cc2/C1=C/C(=O)c1ccc2c(c1)OCO2	28.2µM*	.	?	3.2	12.8	.
NCc1nc(-c2ccc(Cl)cc2)no1	10.7%	.	-8.7%	12.6	9.2	.
CC(=O)Nc1ccc(N=Cc2c(O)ccc3ccccc23)cc1	-3.1%	.	9.3%	1.3	-6.9	.
COc1ccccc1NC(=O)c1cccc(N2C(=O)C3C4C=CC(C4)C3C2=O)c1 (centres undefined)	-14.1%	0.4%[46.1 µM]	-7.0%	6.8	-10.1	14.0%[46.1 µM]
O=C(NCCn1cc(SCC(=O)N2CCOCC2)c2ccccc21)c1ccccc1	-19.7%	.	-18.2%	18.7*	37.4*	.
N=C1C(c2nc(-c3ccc(Cl)cc3)cs2)=C(O)CN1NC(=O)c1ccc(O)cc1	39.3%	.	3.5%	23.4*	24.6	.
SMILES	FMDV antiviral	Lassa entry inh	HCV inh	Cycloheximide cs	Shiga inhibitor	MARV entry inh
CCc1c(O)nc(SCc2ccc(F)cc2)[nH]c1=O	2.7%	-11.8%	15.6%	-1.4	.	13.5%
COC(=O)CSc1nc2cc3c(cc2cc1C)OCO3	-15.5%	-1.3%	?	26.6*	55.3*	-9.0%
CCOC(=O)C(c1ccc(OC)c(OC)c1)C1c2ccccc2C=C(C)N1C(=O)OC (centres undefined)	.	?	.	.	.	-17.5%[14.2 µM]
CC(NC(=O)CSCc1ccc(Br)cc1)c1ccccc1 (centres undefined)	-25.8%	-11.4%[46.1 µM]	-24.1%	-2.1	1.7	?
Cc1c(C(=O)N(C)C)sc2nc(-c3ccccn3)[nH]c(=O)c12	23.0%	19.3%	-11.6%	11.2	13.9	11.9%
C#Cc1ccc(CN2CCC(C(=O)Nc3ccc(Oc4ccccc4)nc3)CC2)cc1	?	.	4.47µM*	-1.4	-2.1	.
CC(=O)c1c(C)[nH]c(C(=O)COc2cc(C)ccc2C(C)C)c1C	-13.8%	?	5.62µM*	3.2	21.1	?
COc1ccccc1-c1c(C(F)(F)F)oc2cc(OC(=O)c3cccc([N+](=O)[O-])c3C)ccc2c1=O	-11.7%	-0.5%	-16.2%	-8.2	-12.0	-26.3%
COc1cccc(N2CCN(S(=O)(=O)c3ccc(-c4cc(C(F)(F)F)on4)s3)CC2)c1	-10.6%	10.2%[46.1 µM]	.	.	.	.
Nc1nnc(-c2cc3ccccc3oc2=O)s1	13.0%	0.7%	1.2%	44.3*	152.4*	?
O=C(NCc1ccc(F)cc1)c1cc2ccccc2o1	28.5%	4.5%[46.1 µM]	-5.8%	14.1*	31.9	6.3%[46.1 µM]
O=C(O)Cn1cc(C(=O)C(F)(F)F)c2ccccc21	10.7%	-1.6%[46.1 µM]	3.2%	-2.9	-3.4	?
CCOc1ccc(NC(=O)NCc2cccnc2)cc1	-5.2%	-11.7%	8.9%	-3.2	18.1	21.0%
COc1ccc(-c2noc(N3CCC(C(=O)N4CCN(c5ccccc5F)CC4)CC3)n2)cc1	11.2µM*	-10.9%[46.1 µM]	.	.	.	.
O=C(NC1CCCCC1)c1ccc([N+](=O)[O-])o1	-14.0%	?	-11.5%	42.6*	71.9*	?
C[C@@H]1O[C@@H](O[C@H]2C[C@@H](O)[C@]3(CO)[C@@H]4C(CC[C@]3(O)C2)[C@@]2(O)CC[C@H]([C@@H]3COC(=O)C3)[C@@]2(C)C[C@H]4O)[C@H](O)[C@H](O)[C@H]1O (some centres undefined)	.	2.31µM*	.	.	.	0.82µM*
COc1cccc(/C=N/Nc2nc(N3CCCC3)nc(N3CCCC3)n2)c1O	.	16.1%	-29.3%	3.0	23.0	25.9µM*
O=C1C(Nc2ccc(O)cc2)=C/C(=N/S(=O)(=O)c2cccs2)c2ccccc21	12.6µM*	3.55µM*	3.55µM*	20.9*	20.4	2.51µM*
COc1ccc(/C=C/C(=O)NC(=S)Nc2ccc(N3CCN(C(C)=O)CC3)cc2)cc1	-11.7%	.	5.5%	-7.8	-2.6	.
CCc1nc2c(OCCC3CCCCC3)cccn2c1N(C)C(=O)c1cccs1	28.2µM*	.	.	.	.	.
COc1ccc(CCNc2ncnc3onc(C)c23)c(OC)c1	12.6µM*	-11.3%[46.1 µM]	.	.	.	.
O=C(COC(=O)Cc1ccc(F)cc1)Nc1ccc(Cl)cn1	-0.7%	.	8.9%	.	.	.
O=C(O)c1cccc(S(=O)(=O)NCc2cccs2)c1	-0.9%	28.5%	11.9%	-1.8	1.7	17.3%
CCn1c(SCc2ccccc2Cl)nc2nc3c(cc2c1=O)CCCC3	-26.1%	?	?	0.6	9.6	?
COc1cc(C(=O)Nc2ccc3c(c2)Cc2ccccc2-3)cc(OC)c1OC	-9.5%	0.3%	?	0.2	-10.4	?
CSc1nc(C)cc(OCCO)n1	-3.2%	-3.8%	20.3%	7.7	-3.7	-16.5%[46.1 µM]
Cc1cccc(-n2nc(C)cc2N)c1	12.9%	-0.9%	5.6%	13.3	-8.2	3.9%
Cc1ccc(NC(=O)CC(=O)c2ccc([N+](=O)[O-])cc2)cc1S(=O)(=O)Nc1cccc(Cl)c1	-19.7%	?	10µM*	6.4	16.8	?
Cc1ccc(SC(=O)c2c([N+](=O)[O-])c(C)nn2C)cc1	?	-12.6%	14.1%	11.6*	8.9	9.8%[46.1 µM]

Screening data as filed in PubChem.
